According to the supplement of paper PMC10981050:
Values joined by “and” are separate entries in the source; they are usually repeats but may differ in a detail not shown here. Identical values can stand only once. Counter-ions that a name gives are not always drawn.

What was measured:
Assay in all cases: cell viability relative to vehicle control; higher = less cytotoxic
Details in all cases: 10 µM
K562 = test system: K562
Method in brief: (§1)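 Screening covered the Selleck bioactive, kinase and epigenetic probe libraries, less identity-inconsistent compounds, on CRISPR-edited mutant clones and isogenic wild-type clones of four leukaemia lines. Cells, at 2000 per well in 50 µL medium, received a single 10 µM acoustically dispensed dose. After 48 h the supernatant was removed and CellTiter-Glo luminescence was read. Viability was analysed in Genedata Screener as percent of the on-plate vehicle control.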

MARIMO = test system: MARIMO
Method in brief: as §1

MOLM14 = test system: MOLM14
Method in brief: as §1

OCI-AML2 = test system: OCI-AML2
Method in brief: as §1

SMILES	cell viability (K562; SRSF2 genotype: SRSF2 P95H/wt)	cell viability (K562; SRSF2 genotype: SRSF2 wt/wt)	cell viability (MARIMO; SRSF2 genotype: SRSF2 P95H/wt)	cell viability (MARIMO; SRSF2 genotype: SRSF2 wt/wt)	cell viability (MOLM14; SRSF2 genotype: SRSF2 P95H/wt)	cell viability (MOLM14; SRSF2 genotype: SRSF2 wt/wt)	cell viability (OCI-AML2; SRSF2 genotype: P95H/wt)	cell viability (OCI-AML2; SRSF2 genotype: wt/wt)
COc1c2c(cc3oc(COC4OC(CO)C(O)C(O)C4O)cc(=O)c13)OC(C(C)(C)O)C2 (stereo unspecified) [Prim-o-glucosylcimifugin]	83.8% and 84.2%	88.3%	84%	94%	88.3%	88.2%	91.8%	98.1%
Cc1ccc(O)c(O)c1 [4-Methylcatechol]	94.8% and 90.4%	98.3%	61.1%	89.5%	75.4%	85.3%	94%	90.9%
CC1=CCC(C(C)(C)O)CC1 (stereo unspecified)	102% and 104%	103%	101%	105%	96.1%	103%	103%	103%
CC(C)(O)[C@H]1CC[C@@](C)(C2[C@@H](O)C[C@@]3(C)[C@@H]4C[C@H](O)C5C(C)(C)[C@@H](O)CCC56CC46CC[C@]23C)O1 (stereo partly specified) [Cycloastragenol]	105% and 109%	97.6%	112%	118%	108%	107%	111%	110%
C/C=C/C=C/C(=O)O [Sorbic acid]	92.4% and 92.8%	92.6%	90.7%	99.1%	99.3%	101%	106%	106%
CC(C)Oc1ccc2c(=O)c(-c3ccccc3)coc2c1 [Ipriflavone]	88.2% and 88.5%	94%	85.2%	88.1%	110%	113%	71.6%	75.8%
C[N+](C)(C)C[C@H](O)CC(=O)[O-] [L-carnitine (Levocarnitine)]	103% and 99.6%	99.8%	99.1%	105%	95.1%	103%	90.9%	110%
COc1cc2c(cc1OC)[C@H]1C[C@@H](OC(=O)[C@@H](N)C(C)C)[C@H](CC(C)C)CN1CC2 [Valbenazine tosylate]	93.2% and 97.7%	101%	108%	93.9%	103%	106%	97.2%	96.9%
O=c1[nH]cc(F)c(=O)[nH]1 [Adrucil (Fluorouracil)]	92.3% and 90%	74.5%	68.5%	67.4%	37.5%	26.1%	49.1%	55.1%
C[C@@H]1[C@H]2c3cc4c(cc3O[C@@]35OCOC3=CC(=O)[C@H](C[C@H]1C)[C@@H]25)OCO4 [Sauchinone]	92.2% and 99.5%	100%	87.5%	92.9%	55.1%	94.9%	87.6%	86.8%
NCCCC[C@@H]1NC(=O)[C@@H](Cc2ccc(O)cc2)NC(=O)[C@H](CC(=O)O)NC(=O)CNC(=O)[C@H](CCCN=C(N)N)NC1=O [Cyclo(RGDyK)]	93.8% and 88.5%	89.8%	92.8%	96.9%	91.3%	90.9%	94.8%	93.9%
COc1cc2c(Oc3ccc(NC(=O)C4(C(=O)Nc5ccc(F)cc5)CC4)cc3F)ccnc2cc1OCCCN1CCOCC1	0.8% and 0.64%	0.55%	17.8%	12.1%	0.21%	0.34%	0.22%	1.03%
C[C@H](CCC(=O)O)[C@H]1CC[C@H]2[C@@H]3[C@H](O)C[C@@H]4C[C@H](O)CC[C@]4(C)[C@H]3C[C@H](O)[C@]12C [Sodium cholate]	103% and 101%	94.5%	88.2%	96.6%	89.8%	93.4%	88%	96.5%
Clc1ccc(C(Cn2ccnc2)OCc2ccsc2Cl)c(Cl)c1 (stereo unspecified) [Tioconazole]	69.5% and 76.7%	71.6%	69.7%	71.2%	62.4%	69.5%	59.9%	63.1%
C[C@]12CCC(=O)C=C1CC[C@@H]1[C@@H]2[C@@H](O)C[C@@]2(C)[C@H]1CC[C@]2(O)C(=O)CO [Hydrocortisone (Cortisol)]	99.7% and 98.6%	110%	105%	99%	107%	100%	109%	118%
CO[C@H]1[C@H](O)[C@@H](O)[C@@H](O)[C@H](O)[C@@H]1O [D-Pinitol]	114% and 107%	112%	108%	110%	105%	102%	112%	113%
CN1CCN(Cc2ccc(-c3cnc4[nH]cc(-c5ccc6[nH]ccc6c5)c4c3)cc2)CC1	2.18% and 1.72%	2.36%	0.62%	0.44%	0.32%	0.4%	0.33%	0.41%
Cc1cnc(NC(=O)Nc2cc(Br)c(C)cc2OC[C@@H]2CNCCO2)cn1	8.35% and 7.58%	8.76%	20.6%	8.01%	10.8%	6.96%	12.8%	12.1%
CC(=O)c1cc2c(o1)C(=O)c1ccccc1C2=O [Napabucasin]	0.4% and 0.37%	0.39%	3.59%	2.73%	0.37%	0.39%	0.4%	0.39%
Cc1cc(F)c(C(=O)Nc2cccc(-c3nncn3C(C)C)n2)cc1-n1cnc(C2CC2)c1 [Selonsertib (GS-4997)]	78.6% and 86.2%	82%	57.1%	72.1%	63.5%	68.5%	49.5%	62%
N=C(N)NC(=O)c1nc(Cl)c(N)nc1N [Amiloride HCl]	88.4% and 98.5%	92.9%	99.3%	96.2%	72.8%	86.7%	85.8%	84.7%

SMILES	cell viability (K562; SRSF2 genotype: SRSF2 P95H/wt)	cell viability (K562; SRSF2 genotype: SRSF2 wt/wt)	cell viability (MARIMO; SRSF2 genotype: SRSF2 P95H/wt)	cell viability (MARIMO; SRSF2 genotype: SRSF2 wt/wt)	cell viability (MOLM14; SRSF2 genotype: SRSF2 P95H/wt)	cell viability (MOLM14; SRSF2 genotype: SRSF2 wt/wt)	cell viability (OCI-AML2; SRSF2 genotype: P95H/wt)	cell viability (OCI-AML2; SRSF2 genotype: wt/wt)
CCC1(c2c[nH]cn2)Cc2ccccc2C1 [Atipamezole]	82.9% and 78.3%	81.6%	83.2%	85.9%	78.9%	88.9%	90%	89.7%
O=C(Nc1cccc(Cl)c1)Nc1ncc(CCNc2ncnc3ccsc23)s1 [SNS-314 Mesylate]	63.5% and 68.5%	75.3%	68.8%	76.5%	18.7%	12.8%	28.2%	30.8%
Cc1cccc(CN2CCN(C(c3ccccc3)c3ccc(Cl)cc3)CC2)c1 (stereo unspecified) [Meclizine dihydrochloride]	87.7% and 94.2%	91.5%	92.2%	105%	86.2%	91.2%	86.4%	83.2%
CC(C)Nc1cc(-c2c[nH]c(C(=O)N[C@H](CO)c3cccc(Cl)c3)c2)c(Cl)cn1	73.3% and 90.4%	81.5%	37.9%	40%	48.8%	34.9%	41.8%	37.6%
C[C@@H](c1ncncc1F)[C@](O)(Cn1cncn1)c1ccc(F)cc1F [Voriconazole]	102% and 99.5%	99%	107%	106%	99.5%	101%	104%	108%
CCCCOC(=O)c1ccccc1Nc1cccc(C(F)(F)F)c1 [Ufenamate]	101% and 100%	99.2%	93%	102%	103%	109%	110%	110%
Nc1ccc(S(=O)(=O)Nc2cncc(Cl)n2)cc1 [Sulfalozine sodium]	101% and 97.3%	104%	103%	111%	92.7%	102%	107%	88.8%
CCC(C)(Oc1ccc(C2(c3ccc(OC(C)(CC)C(=O)O)cc3)CCCCC2)cc1)C(=O)O (stereo unspecified) [Clinofibrate]	95.4% and 93.2%	93.7%	92.4%	102%	93.8%	96.6%	90.4%	102%
C[C@H]1c2cccc(O)c2C(O)=C2C(=O)[C@]3(O)C(O)=C(C(N)=O)C(=O)[C@@H](N(C)C)[C@@H]3[C@@H](O)[C@@H]21 [Doxycycline]	82.7% and 74.8%	79.9%	91.8%	91.3%	102%	99.5%	88.2%	96.2%
C[n+]1c2ccccc2nc2ccccc21 [Phenazine methosulfate]	6.28% and 2.85%	13.5%	4.9%	8.06%	2.87%	1.78%	2.71%	4.56%
O=c1c(O)c(-c2ccc(O)c(O)c2)oc2cc(O)ccc12 [Fisetin (Fustel)]	102% and 108%	105%	104%	100%	86.8%	103%	102%	95.1%
CC1(C)C=C(CN2C/C(=C\c3ccc(F)cc3)C(=O)/C(=C/c3ccc(F)cc3)C2)C(C)(C)N1O	1.83% and 3.61%	1.04%	0.52%	1.15%	0.27%	0.28%	0.24%	0.32%
COc1ccc(C[C@@H](C)NC[C@H](O)c2ccc(O)c(NC=O)c2)cc1 [Arformoterol Tartrate]	97.2% and 91.1%	98.8%	85.2%	106%	86.5%	90.9%	109%	103%
CCn1c(=O)c(-c2ccc(-c3cncs3)cc2Cl)cc2cnc(Nc3ccc(N4CCN(C)CC4)cc3)nc21	86.2% and 86.7%	74.6%	75.6%	75.9%	46.6%	53.2%	71%	61.2%
CC(C)=CCC[C@@](C)(O)[C@H]1CC[C@@]2(C)[C@@H]1[C@H](O)C[C@@H]1[C@@]3(C)CC[C@H](O)C(C)(C)C3CC[C@]12C (stereo partly drawn) [(20R)-Protopanaxdiol]	109% and 101%	96%	103%	105%	106%	102%	103%	101%
Cc1[nH]c(/C=C2\C(=O)Nc3ccccc32)c(C)c1CCC(=O)O [Orantinib (TSU-68, SU6668)]	98.7% and 95.2%	95.5%	96.3%	103%	82%	89.2%	75.2%	84.2%
CCOC(=O)n1ccn(C)c1=S [Carbimazole]	107% and 106%	113%	110%	103%	103%	111%	108%	97.4%
CCOC(=O)C1=C[C@]2(CC)CCCN3CCc4c(n1c1ccccc41)[C@@H]32 [Vinpocetine (Cavinton)]	93.6% and 101%	95.6%	96.5%	110%	101%	101%	89.5%	101%
CC[C@H]1OC(=O)C[C@@H](O)[C@H](C)[C@@H](O[C@@H]2O[C@H](C)[C@@H](O)[C@H](N(C)C)[C@H]2O)[C@@H](CCN2C[C@H](C)C[C@H](C)C2)C[C@@H](C)C(=O)/C=C/C(C)=C/[C@@H]1CO[C@@H]1O[C@H](C)[C@@H](O)[C@@H](OC)[C@H]1OC [Tilmicosin]	96.5% and 94.4%	99.4%	95.6%	106%	98.5%	103%	93.3%	105%
COc1ccc(C(=O)O)c(O)c1 [4-Methoxysalicylic acid]	104% and 95.4%	107%	98.6%	99.3%	98.1%	106%	101%	106%
Cc1cccc(C)c1NC(=O)C1CCCCN1C (stereo unspecified) [Mepivacaine HCl]	105% and 102%	111%	106%	95.3%	96.5%	102%	108%	99%
